The nature of test [1]: qHTS assay for small molecules that induce genotoxicity in human embryonic kidney cells expressing luciferase-tagged ATAD5 (AID 651632). Note: nearly all actives have a fitted effect of over 15% in size. The gist of the method:
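Quantitative HTS in HEK293T expressing luciferase-tagged ATAD5, whose levels rise upon DNA damage. Exposure ran 16 hr at 37C and 5% CO2, with luminescence read 30 min after Amplite addition at room temperature.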
Background: Quantitative high-throughput screening tests each substance at several concentrations.

The nature of test [2]: qHTS assay for small molecule agonists of the p53 signaling pathway - cell viability (AID 651633; calls by dose curve;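 note: p53RE-bla HCT reporter cells with a stable beta-lactamase p53 reporter; nearly all actives have a fitted effect of over 30% in size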). The gist of the method: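 p53RE-bla cells were treated with compound for 16 hours at 37 C. Cytotoxicity was then measured as CellTiter-Glo luminescence after 30 min at room temperature.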
The nature of test [3]: qHTS assay for small molecules that induce genotoxicity in human embryonic kidney cells expressing luciferase-tagged ATAD5 - cell viability (AID 651634; calls by dose curve; note: nearly all actives have a fitted effect of over 25% in size). In a few lines:
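After 15.5 hr incubation with compound at 37C, 5% CO2, HEK293T ATAD5-luciferase cells received CellTiter-Fluor reagent; fluorescence intensity was quantified following 30 min at 37C.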

The nature of test [4]: qHTS assay for small molecule disruptors of the mitochondrial membrane potential - cell viability (AID 720634; calls by dose curve; note: nearly all actives have a fitted effect of over 20% in size; note: potency is the fitted concentration of half-maximal effect). The gist of the method:
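ATP-based luminescent viability readout (CellTiter-Glo, 30 min, room temperature) in HepG2 cells multiplexed with the m-MPI membrane potential dye; compound exposure lasted 1 hr at 37 C.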

Test [5] is described as follows: qHTS assay for small molecule disruptors of the mitochondrial membrane potential (AID 720635). In a few lines:
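HepG2 cells exposed to compound 1 hr at 37C, then Mito-MPS dye 30 min. Ratio read of aggregate (540/590 nm) versus monomer (490/535 nm) fluorescence.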

Test [6] in a line: qHTS assay to test for compound auto fluorescence at 590 nm (red) in HepG2 cells (AID 720674). The gist of the method: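 Fluorescence at 590 nm emission following 540 nm excitation was recorded from HepG2 wells one hour after compound transfer, with DMSO-only wells as vehicle and Rose Bengal sodium equivalency as the scale.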
A short description of test [7]: qHTS assay to test for compound auto fluorescence at 535 nm (green) in HepG2 cells (AID 720675).
The nature of test [8]: qHTS assay to test for compound auto fluorescence at 460 nm (blue) in HEK293 cells (AID 720678). The gist of the method:
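HEK293, 2,000 cells/well, 10% dialyzed FBS; attach 4-5 hr 37C; pin compound or DMSO; o/n 37C/5% CO2; fluorescence 405/460 nm; triamterene-equivalent units.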

Test [9] can be described thus: qHTS assay to test for compound auto fluorescence at 590 nm (red) in HEK293 cells (AID 720679). In a few lines: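 Intensity at 540nm excitation and 590nm emission is reported as Rose Bengal sodium-equivalent autofluorescence. Measurements followed overnight exposure (37C, 5% CO2) of HEK293 cells, 2,000 per well, to 23 nL compound.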
A short description of test [10]: qHTS assay to test for compound auto fluorescence at 535 nm (green) in HEK293 cells (AID 720680).
Test [11] is described as follows: qHTS assay to test for compound auto fluorescence at 460 nm (blue) in HEK293 cell free culture (AID 720681). The gist of the method:
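Compounds were added to cell-free DMEM with 10% FBS and fluorescence read directly. The blue channel used 405 nm excitation and 460 nm emission, with triamterene as the reference fluorophore.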

A short description of test [12]: qHTS assay to test for compound auto fluorescence at 535 nm (green) in HEK293 cell free culture (AID 720682). The gist of the method: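 Read-out: 485/535 nm fluorescence intensity, calibrated against fluorescein. Medium only (DMEM + 10% FBS, no cells); test compound or DMSO vehicle added by pintool before plate reading.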
Test [13] can be described thus: qHTS assay to test for compound auto fluorescence at 590 nm (red) in HepG2 cell free culture (AID 720684). The gist of the method: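 Auto fluorescence equivalency versus Rose Bengal sodium, red channel Ex/Em 540/590 nm; compounds in cell-free MEM/10% FBS; DMSO vehicle control.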
Test [14] in a line: qHTS assay to test for compound auto fluorescence at 460 nm (blue) in HepG2 cell free culture (AID 720685). The gist of the method: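 Cell-free plates of MEM plus 10% FBS received 23 nL compound or DMSO vehicle; blue-channel (405/460 nm) intensity scored against triamterene as reference fluorophore.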
The nature of test [15]: qHTS assay to test for compound auto fluorescence at 535 nm (green) in HepG2 cell free culture (AID 720686).
The nature of test [16]: qHTS assay to test for compound auto fluorescence at 460 nm (blue) in HepG2 cells (AID 720687). The gist of the method:
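HepG2 cells in MEM with 10% FBS, attached overnight at 37 C, were exposed to compound or DMSO for 1 hr at 37 C, 5% CO2. Blue fluorescence was read at 405/460 nm, with triamterene as reference fluorophore.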

In test [17] the target is Glucocorticoid receptor (Homo sapiens) (UniProt P04150). Description: qHTS assay to identify small molecule agonists of the glucocorticoid receptor (GR) signaling pathway (AID 720691; active = well fitted activation curve with a large enough effect in the signal ratio in the repeat runs, not every such curve was filed as active; the % refers to the signal ratio). The following applies: GR-bla HeLa, beta-lactamase reporter ratio, 18 h; activation: at 62.4 µM (top of the series). In a few lines: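 Cells: GR-bla HeLa, endogenous GR with stably integrated GRE-beta-lactamase reporter. Treatment 18 h, 37 C, compounds delivered in DMSO. Detection via LiveBLAzer B/G FRET substrate, 2 h RT, fluorescence intensity.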

The target is the same in test [18]. Description: qHTS assay to identify small molecule antagonists of the glucocorticoid receptor (GR) signaling pathway (AID 720692; active = well fitted inhibition curve with a large enough effect in the signal ratio in the repeat runs, not every such curve was filed as active; the % refers to the signal ratio). In a few lines:
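Quantitative HTS in antagonist format: HeLa cells expressing endogenous GR and a stably integrated GRE-bla reporter, stimulated with 5 nM dexamethasone (final) alongside test compounds for 18 h.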

The nature of test [19]: qHTS assay to test for compound auto fluorescence at 590 nm (red) in HEK293 cell free culture (AID 720683). The gist of the method: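 Cell-free wells of DMEM with 10% FBS received compound, and intrinsic fluorescence was read at excitation/emission 540/590 nm. Values expressed as equivalence to Rose Bengal sodium.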

Records with an inconclusive call do not appear. Activity calls are given as the source filed them. Unless noted, calls come from the whole dose curve; as a rule, active = well fitted curve in the direction sought with a large enough effect in the repeat runs; inconclusive = weak or mixed curves; inactive = no such curve, though single readings can be large; an effect the other way counts as inactive or inconclusive.

Sequence of Glucocorticoid receptor (Homo sapiens) (P04150 whole entry, looked up): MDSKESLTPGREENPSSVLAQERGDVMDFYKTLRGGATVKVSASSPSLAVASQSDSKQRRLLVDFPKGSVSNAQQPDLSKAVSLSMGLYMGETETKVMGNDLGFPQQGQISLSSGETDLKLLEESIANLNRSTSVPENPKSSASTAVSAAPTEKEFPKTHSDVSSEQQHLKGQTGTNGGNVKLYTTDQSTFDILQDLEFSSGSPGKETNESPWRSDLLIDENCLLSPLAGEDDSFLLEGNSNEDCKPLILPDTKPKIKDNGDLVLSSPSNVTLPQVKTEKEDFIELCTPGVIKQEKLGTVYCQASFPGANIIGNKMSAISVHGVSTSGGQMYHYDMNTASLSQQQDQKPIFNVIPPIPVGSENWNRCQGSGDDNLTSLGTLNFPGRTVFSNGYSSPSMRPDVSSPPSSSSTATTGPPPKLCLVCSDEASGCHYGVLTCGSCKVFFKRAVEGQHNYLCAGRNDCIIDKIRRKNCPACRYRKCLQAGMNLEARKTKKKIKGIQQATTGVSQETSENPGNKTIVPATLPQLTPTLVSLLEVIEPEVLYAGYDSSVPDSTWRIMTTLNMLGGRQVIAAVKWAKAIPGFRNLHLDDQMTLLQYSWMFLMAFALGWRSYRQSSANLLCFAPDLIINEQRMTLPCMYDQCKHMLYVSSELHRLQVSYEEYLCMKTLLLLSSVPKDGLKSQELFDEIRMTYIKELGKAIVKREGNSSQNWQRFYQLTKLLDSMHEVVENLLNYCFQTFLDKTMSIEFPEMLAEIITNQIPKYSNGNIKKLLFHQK

With `O=C(O)CCCC[C@@H]1SC[C@@H]2NC(=O)N[C@@H]21`, the compound was classed as inactive in test [1], in [6], in [7], in test [8], in test [9] and in test [10]. The compound was classed as inactive in test [11], in test [12], in test [13], in [14], in [15] and in test [16]. For the same compound, the Potency result in [2], in test [3], in [4], in test [5], in test [17] and in [18] was “inactive” each time.

For the compound `CC(c1cc2ccccc2s1)N(O)C(N)=O` (centres undefined), the compound was called inactive in test [1], in test [7], in test [8], in [9], in test [11] and in [12]. Further, the outcome in [19], in [13], in test [15] and in test [16] was inactive. Further, in [4], the Potency was 27.3 µM (active). For the same compound, the Potency result in [5], in test [17] and in test [18] was “inactive” each time.

With `CCCCCCCCCCCCOCCO`, the call in test [1], in test [6], in [7], in test [8], in test [9] and in test [10] was inactive. Moreover, the compound was classed as inactive in test [11], in [12], in test [19], in test [13], in test [15] and in test [16]. Besides, the Potency entry in test [2], in [4] and in test [17] was “inactive” in each case.

With `O=[N+]([O-])c1ccc(/C=C/c2ccc([N+](=O)[O-])cc2S(=O)(=O)O)c(S(=O)(=O)O)c1`, the compound was called inactive in [1], in test [7], in test [8], in [9], in test [11] and in [12]. Moreover, the compound was called inactive in test [19], in test [13], in test [14], in test [15] and in test [16]. Also, the Potency result in test [2], in test [3], in test [4], in test [5], in test [17] and in test [18] was “inactive” in each case.

For `CCCCCC1=CCCC1=O`, the compound was called inactive in test [1], in [6], in test [7], in test [8], in test [9] and in test [10]. For the same compound, the compound was called inactive in test [11], in [12], in [13], in [14], in test [15] and in test [16]. For the same compound, the Potency entry in test [2], in test [3], in [4], in test [5], in test [17] and in [18] was “inactive” throughout.

`OC[C@H]1O[C@@](CO)(O[C@H]2O[C@H](CO)[C@@H](O)[C@H](O)[C@H]2O)[C@@H](O)[C@@H]1O`: the outcome in test [6], in test [7], in test [8], in [9], in test [10] and in [11] was inactive. Besides, the result in test [12], in [19], in test [13], in test [14], in test [15] and in test [16] was inactive.

These data come from PubChem BioAssay (Tox21).
